In ChEMBL document CHEMBL3988442, “University of Dundee, Small-Polar-MMV Screening Library” (2021):
The campaign covered roughly 48,000 compounds. About 13,000 (27%) showed an effect of 50% or more. This is one part of the list.

What follows are molecules tested on Wolbachia pipientis (assay: Anti-Wolbachia Cell-Based Screen). Details: 5 µM.
Assay type: functional
Parameters: scale not given: in the data most compounds retested in dose-response had high values

Going from Cn1cc(N2CCCC(Nc3ccc4c(c3)CCCO4)C2=O)cn1 (stereo not given) to Cn1cc(C(=O)Nc2cccc(CCN3CCCC3)c2)ccc1=O, the “Percent Effect” value falls from 3.281% to -2.076%.

First: CC1CCN(C)c2ccccc2N1C(=O)c1ccc(=O)n(C)c1 (stereo not given)
Second: O=C(c1ccc(-c2ccccc2)[nH]c1=O)N1CCCn2ncnc21
The “Percent Effect” value of the first is lower: -5.744% for the first, 1.123% for the second.

Going from CNS(=O)(=O)c1cccc(CNc2ccc(C(F)(F)F)nn2)c1 to COc1ncc(Cl)c(NCc2ccc([S+](C)[O-])cc2)n1 (stereo not given), the “Percent Effect” value falls from 12.46% to -2.144%.

Compared with Cc1cc(C)n(CC(=O)N2CCC(c3nc(C)no3)CC2)n1, Cc1cc(C)n(CCC(=O)N2CCC(c3nc(C(C)C)no3)CC2)n1 is higher in “Percent Effect” value: -3.198% for the first, 8.819% for the second.

Going from COc1cccc(CC(=O)N2CCC(c3ccn4nccc4n3)CC2)c1 to Cc1cc(C)n(CC(=O)N2CCC(c3ccn4nccc4n3)CC2)n1, the “Percent Effect” value falls from 113.7% to 104.2%.

First: CCOCCCC(=O)N1CCN(C(=O)Cc2cccc(OC)c2)CC1
Second: COc1cccc(CC(=O)N2CCCN(c3ccnc(C)c3)CC2)c1
The “Percent Effect” value of the first is higher: -5.603% for the first, -23.77% for the second.

Going from CC1CCN(C(=O)Cn2cc(I)cn2)CC1 to Cc1cnn(CC(=O)N2CCC(c3ccn4nccc4n3)CC2)c1, the “Percent Effect” value rises from 2.364% to 130%.

Compared with Cc1nc(O)cc(C2CCN(C(=O)CN(C)c3ccccc3)CC2)n1, Cc1ccsc1[C@@H]1CCN(C(=O)CCC(=O)c2ccccc2)C[C@H]1O is lower in “Percent Effect” value: -2.835% for the first, -8.391% for the second.

First: O=C(Nc1cccc(OCc2ccc(F)cc2)c1)C1COCCO1 (stereo not given)
Second: Cc1ccnc(N2CCC(=O)N(Cc3ccc(F)cc3)C(C(C)C)C2)n1 (stereo not given)
The “Percent Effect” value of the first is lower: -6.014% for the first, -3.35% for the second.

Going from CCOc1ccc(CC(=O)Nc2cnccc2SCCCO)cc1 to COc1c(CNCc2ccc(Cn3ccnc3)cc2)c(C)nn1C, the “Percent Effect” value rises from 9.652% to 103%.

First: CCC[C@@H]1CN(Cc2nnc(-c3cccnc3)o2)C[C@H]1NC(C)=O
Second: O[C@@H]1C[C@@H](c2nc(-c3cccnc3)no2)N(C2CCOCC2)C1
The “Percent Effect” value of the first is lower: -9.676% for the first, 9.041% for the second.

Going from CC1=Nc2c(c(O)nn2C(C)C)C(c2cn(C)nc2C)S1 (stereo not given) to CC1=Nc2c(c(O)nn2C(C)C)C(c2cnn(C)c2)S1 (stereo not given), the “Percent Effect” value falls from 105.3% to 103.6%.

First: CC1=Nc2c(c(=O)[nH]n2C2CCOCC2)C(c2cccc(Br)c2)S1 (stereo not given)
Second: CC1=Nc2c(c(O)nn2C2CCOCC2)C(c2cccnc2)S1 (stereo not given)
The “Percent Effect” value of the first is lower: 2.755% for the first, 111.6% for the second.

Compared with CC1=Nc2c(c(O)nn2C(C)C)C(c2cccnc2)S1 (stereo not given), CC1=Nc2c(c(=O)[nH]n2C(C)C)C(c2cccs2)S1 (stereo not given) is lower in “Percent Effect” value: 138.8% for the first, -8.42% for the second.

Going from Cc1cccc(C(C(=O)N2CC(c3cccnc3)C2)N(C)C)c1 (stereo not given) to O=C(c1cccnc1Oc1ccccc1)N1CCCn2ncnc21, the “Percent Effect” value rises from -9.21% to 8.828%.

Compared with COC(=O)[C@H](CSC)Nc1nc(C2CCCC2)nc2c1cnn2C, CN(Cc1nnc2n1CCC2)C(=O)c1ccc(=O)n(C)n1 is higher in “Percent Effect” value: -6.594% for the first, -6.286% for the second.

Going from CCCN(CC1COc2ccccc2O1)C(=O)C1=NN(C)C(=O)CC1 (stereo not given) to CCc1ccc(S(=O)(=O)N2CCCC(c3ncc[nH]3)C2)s1 (stereo not given), the “Percent Effect” value falls from -3.876% to -13.86%.

Going from CC(C)N(CCS(C)(=O)=O)Cc1csc(Cc2ccc(Cl)cc2)n1 to CCOCCS(=O)(=O)Cc1ccn(-c2cccc(F)c2)n1, the “Percent Effect” value falls from -7.743% to -15%.

First: COCCOc1ncccc1C(=O)N1CCCn2ncnc21
Second: COC(=O)c1ccc(S(=O)(=O)N2CCCn3ncnc32)s1
The “Percent Effect” value of the first is lower: -1.947% for the first, 103.1% for the second.

Going from CCc1ccc(S(=O)(=O)N2CCCn3ncnc32)s1 to O=S(=O)(c1ccc(Cl)s1)N1CCCn2ncnc21, the “Percent Effect” value rises from 83.72% to 95.01%.

First: CCC[C@H]1CN(S(=O)(=O)c2ccc(CC)s2)C[C@@H]1N
Second: Cc1ccc(S(=O)(=O)N2CCN(CCCO)CC2)s1
The “Percent Effect” value of the first is lower: -3.149% for the first, 107% for the second.

Compared with O=S(=O)(c1ccc(Cl)s1)N1CCCC(c2ncc[nH]2)C1 (stereo not given), N#CCCN1CCN(S(=O)(=O)c2ccc(Cl)s2)CC1 is higher in “Percent Effect” value: 4.292% for the first, 101.8% for the second.

Going from Cc1ccc(CNC(=O)CN2CCN(CCO)CC2)s1 to Cc1ccc(CNC(=O)CNCC2CCN(CCO)CC2)s1, the “Percent Effect” value rises from 0.0165% to 0.4784%.

First: CCN1CCN(S(=O)(=O)c2cnc(NC(C)=O)s2)CC1
Second: Cc1ccc(S(=O)(=O)N2CCN(CCC(N)=O)CC2)s1
The “Percent Effect” value of the first is lower: -4.735% for the first, 97.05% for the second.

Going from Cc1ccc(S(=O)(=O)N2CCC(Cn3cc(C(C)(C)N)nn3)CC2)s1 to Cc1ccc(S(=O)(=O)N2CCN(CCC#N)CC2)s1, the “Percent Effect” value rises from -17.3% to 7.923%.

Compared with CC1(C)OCC2(CO1)CN(S(=O)(=O)c1ccc(Cl)s1)C2, CC(C)CC(C)NC1CCN(c2ccc(-c3cscn3)cc2)CC1 (stereo not given) is higher in “Percent Effect” value: -3.142% for the first, 3.924% for the second.

Going from COc1ccccc1Oc1ncccc1CNC(=O)[C@@H](C)NC(C)=O to COc1c(CNCc2ccccc2-n2ccnc2)c(C)nn1C, the “Percent Effect” value rises from -4.174% to -0.9457%.

For CC(=O)N(C)CC(=O)Nc1cnc(-n2ccnc2)nc1, the “Percent Effect” value was 3.406%.
